Hits are enriched below; roughly 2.9% of the tested compounds scored in any of these assays.
p53 reactivator: restores transcriptional activity of mutant p53. H1299 p53-A138V BP100-luciferase reporter, luminescence, 24 h. Potency, µM (top dose mostly 92.2 µM), for inactives: at the top dose activity change, positive = activation, most hits filed as activators. 0.063% of 320,000 active. AID 504706; further: potency means the concentration at half of the fitted maximal effect; % of control where 0% means no effect; nearly all actives have a fitted effect of over 45% in size
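H1299 (p53-null), stable ts p53-A138V + BP100-Luc; 1000 cells/well, Opti-MEM/10% FBS; cpd 4 pt, 1:5; 24 h, 37 deg C, 5% CO2; detection reagent 10 min RT; luminescence.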
ClpP mod: qHTS Assay for Activators of ClpP; ATP-dependent Clp protease proteolytic subunit (Bacillus subtilis (strain 168)), P80244; purified B. subtilis ClpP, FRET peptide cleavage, 20 min; Potency, µM (titrated, usually from 57.5 µM), for inactives: at the highest dose activity change, negative = active; 1.9% of 340,000 active; AID 651965, 2013; active means well fitted falling curve with a large enough effect; inconclusive means small, poorly fitted or top-dose-only effect; inactive means no such curve, though single readings can be large or run the other way; further: potency means the concentration at half of the fitted maximal effect; the source files actives as falling curves though it sought activators and does not explain the sign; nearly all actives have a fitted effect of over 65% in size
Target sequence (P80244 whole entry, looked up): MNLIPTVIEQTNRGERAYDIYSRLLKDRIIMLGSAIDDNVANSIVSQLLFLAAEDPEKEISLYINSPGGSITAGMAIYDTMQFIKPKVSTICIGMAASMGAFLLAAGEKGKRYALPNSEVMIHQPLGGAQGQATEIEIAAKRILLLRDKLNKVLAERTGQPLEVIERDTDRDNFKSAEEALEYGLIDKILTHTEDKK
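FRET quenching reversal measured ClpP activation: 10 microg/mL B. subtilis ClpP at pH 8 with the FRET-FV decapeptide, read at 430 nm after 320 nm excitation. The 20-min minus 0-min signal was scaled between DMSO/no-enzyme wells and ADEP (5.8 microM final).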
GLP-1R agonist: GLP-1 receptor (human) agonism. HEK293 GLP-1R CRE-luciferase, luminescence, 4-6 h; cells express a hypersensitive GLP-1R form. 0.007% of 380,000 active. AID 624172. Potency, µM (series often up to 45.6 µM), for the others: at the highest dose activation, actives largely listed as activators; further: potency means the concentration at half of the fitted maximal effect; % of control where 0% means no effect
Target sequence (P43220 whole entry, looked up): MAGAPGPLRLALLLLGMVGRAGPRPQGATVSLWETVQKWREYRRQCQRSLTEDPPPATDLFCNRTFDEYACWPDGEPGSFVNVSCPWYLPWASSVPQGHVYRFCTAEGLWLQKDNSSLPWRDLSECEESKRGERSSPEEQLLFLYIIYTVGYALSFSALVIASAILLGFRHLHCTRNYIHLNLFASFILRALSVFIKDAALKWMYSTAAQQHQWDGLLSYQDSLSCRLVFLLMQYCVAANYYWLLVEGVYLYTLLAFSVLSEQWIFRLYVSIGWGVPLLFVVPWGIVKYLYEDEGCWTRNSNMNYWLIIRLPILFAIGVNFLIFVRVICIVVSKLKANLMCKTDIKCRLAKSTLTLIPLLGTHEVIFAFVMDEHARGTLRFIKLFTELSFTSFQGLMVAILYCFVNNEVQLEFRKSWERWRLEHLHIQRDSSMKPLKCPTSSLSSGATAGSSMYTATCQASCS
LDHA block: LDHA (human) enzyme inhibition | purified LDHA, NADH/diaphorase-resazurin fluorescence; hits give low values | activity change, % (values are at about 110 or 230 µM) | 0.15% of 480,000 active; in the data active means activity change below about -30%; inconclusive means mostly about -25% to -30%;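 further: plate controls were DMSO wells for no effect and wells without enzyme for full effect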
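Human LDH5 (2 nM) was incubated with 0.06 mM NADH and 0.2 mM pyruvate for 5 min at room temperature in Tris pH 7.4. Remaining NADH was coupled through diaphorase/resazurin, and resorufin fluorescence was read at 0 and 20 min.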
GLP1R inv ag: acts as inverse agonist at human GLP-1 receptor; Potency, µM (doses to about 38.3 µM), inactives show top-dose activity change, negative = inhibition, actives largely listed as inhibitors; P43220; AID 624417; 1.6% of 410,000 active; HEK293 GLP-1R CRE-luciferase, luminescence, 24 h; GLP-1R form is constitutively active; further: potency means the concentration at half of the fitted maximal effect; on the % scale 0 is the no-effect control and ±100 the full control effect; nearly all actives have a fitted effect of over 55% in size
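Constitutively active GLP-1R drives a cAMP-responsive luciferase in stably transfected HEK293 cells; test compounds are added after overnight (12 h) attachment and left 24 hr, and signal loss in luminescence marks inhibition.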
GLP1R cytotox: cytotoxic in the GLP-1 receptor inverse agonist counter-screen. 0.13% of 410,000 active. HEK293 cAMP-luciferase reporter cells, luminescence, 24 h. Potency, µM (titrated, usually from 38.3 µM), without a hit: at the top dose activity change, negative = inhibition, actives largely listed as inhibitors;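 further: loss of luciferase light is scored as toxicity; potency means the concentration at half of the fitted maximal effect; on the % scale 0 is the no-effect control and ±100 the full control effect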
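To flag toxic compounds, the library was rerun on cells for 24 hr at 37 deg C and 5% CO2. Viability-linked luminescence was captured 12 min after adding luciferase detection reagent.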
Numbers without * were called inactive; ? = inconclusive; . = not tested or not shown; ! = not confirmed by another sample; [ ] = dose if it differs, or a comment. Unless noted, the call rests on the fitted dose curve; in most records, active means well fitted curve in the direction sought with a large enough effect; inconclusive means small, poorly fitted or top-dose-only effect, or another doubt; inactive means no such curve, though single readings can be large; an effect the other way counts as inactive or inconclusive.

SMILES	p53 reactivator	ClpP mod	GLP-1R agonist	LDHA block	GLP1R inv ag	GLP1R cytotox
CN(C)CCCNc1nc(N)c([N+](=O)[O-])c(NC2CCCCC2)n1	-7%	-1%	2%	-11	13µM*	-27%
CC(C(=O)NN=C(c1ccccc1)c1ccccc1)N1CCCC1 (centres undefined)	10%	1%	8%	-10	?	4%
Cc1ccc(N=C/C(C(=O)C(F)(F)F)=C(\O)c2ccco2)cc1Cl	?	16µM*	8%	1	?	77%
O=C(NCCCN1CCCC1=O)C1CCCO1 (centres undefined)	-1%	-4%	1%	-1	-28%[0.307 µM]	-5%[0.307 µM]
COc1cccc(/C=N/NC(=O)C(=O)N/N=C/c2cccc(OC)c2O)c1O	0%	.	0%	5	-7%	1%
COC(=O)C1Cc2c([nH]c3ccccc23)C2CCC(=O)N12 (centres undefined)	.	-4%	0%	-12	12%	1%
Cc1nc(C2(NC(=O)CCn3c(=O)n(C)c4ccccc43)CCCCC2)no1	.	.	.	-15	.	.
Cc1cc(=O)oc2cc(OCc3nnc(-c4ccccc4Br)o3)ccc12	-1%	28µM*	?	0	5%	-27%
O=C(NCCc1ccc(Cl)cc1)C(=O)NCC(c1ccc2c(c1)OCO2)N1CCOCC1 (centres undefined)	.	1%	.	-2	3%	-13%
COc1ccc2cc(C(=O)C3CCCN(Cc4cccc(C)n4)C3)ccc2c1 (centres undefined)	-2%	.	11%	-5	4.5µM*	3.2µM*
C/C(=N\NC(=O)C(c1ccccc1)c1ccccc1)c1ccc(O)cc1	?	-5%	-6%	2	-25%	7%
O=C(CN(C(=O)c1csnn1)c1ccc2c(c1)OCCO2)NCc1ccccc1	10%	-3%	5%	-3	5%	-3%
CCCC1CCC(c2ccc(OC(=O)c3cccs3)cc2)CC1 (centres undefined)	.	.	.	-6	.	.
NS(=O)(=O)c1ccc(CCNC(=O)C2CCCN2C(=O)OCc2ccccc2)cc1 (centres undefined)	6%	32µM*	2%	-13	?	-15%
CCOc1ccc2oc(=O)cc(C)c2c1	7%	32µM*	4%	-9	25%	-3%
Cc1ccc(NC(=O)N2CCCC2C(=O)NCc2cccs2)cc1 (centres undefined)	-3%	-1%	-9%	4	-10%	-2%
Cc1nc(C(=O)NC2CCCCC2)ccc1C#N	.	.	.	3	.	.
NCC(O)(c1ccc(Cl)cc1)c1ccc(Cl)cc1	-2%	-1%	-2%	-2	?	-11%
O=C(CNC(=O)c1ccco1)NCC(=O)OCc1ccccc1Cl	6%	.	11%	-12	-4%	3%
O=[N+]([O-])c1ccc(O)c(C=NNc2ccc(S(=O)(=O)O)cc2)c1	.	.	-3%	2	-12%	-34%
O=C1c2cccc3cccc(c23)C(=O)N1CC1CCN(S(=O)(=O)c2ccccc2)CC1	.	.	2%	-6	6%	0%
CN(Cc1ccccc1F)C(=O)c1ccc(Oc2ccccc2)cc1	11%	-2%	6%	0	?	-4%
CCCCCN(C(=O)CCCSc1nncs1)c1c(N)n(CCCC)c(=O)[nH]c1=O	1%	0%	9%	-13	10%	-16%
COc1ccccc1NC(=O)Cn1c(=O)n(Cc2ccco2)c(=O)c2oc3ccccc3c21	.	32µM*	.	-6	4%	2%
CC(=O)NCCNC(=O)c1ccc2ccccc2n1	.	.	.	-31*	.	.
SMILES	p53 reactivator	ClpP mod	GLP-1R agonist	LDHA block	GLP1R inv ag	GLP1R cytotox
O=C(NCc1ccccn1)c1cc(Cl)ccc1OCc1ccccc1	-12%	-2%	4%	-2	3.5µM*	1%
CCN1CCN(Cc2c(O)ccc3c(=O)c(-c4ccc(OC)c(OC)c4)c(C)oc23)CC1	-1%	28µM*	1%	-3	6%	7%
COc1ccccc1C(=O)Nc1ccc(OCC(=O)N2CC(C)CC(C)C2)cc1 (centres undefined)	-3%	0%	-5%	0	10µM*	4%
COc1ccc(NC(=O)N(C)[C@H]2C[C@H]3c4[nH]c5ccc(-c6ccc(OC)cc6)cc5c4CCN3C[C@H]2[C@H](C)O)cc1	.	-21%	-3%	-10	7.1µM*	?
O=C(COC(=O)c1cccs1)NCCN1C(=O)CSC1=O	24%	-3%	-1%	-4	2%	10%
CC(=O)c1ccc(N2CCN(S(=O)(=O)c3cc4[nH]c(=O)c(=O)[nH]c4cc3C)CC2)cc1	15%	-6%	-4%	-30*!	22%	-5%
CSc1nc2c(c(=O)[nH]1)C(c1ccccc1)C1=C(CC(C)(C)CC1=O)N2 (centres undefined)	0%	.	2%	-5	39%	10%
COc1ccccc1N(C)S(=O)(=O)c1ccc(C(=O)OCC(=O)N(C)c2ccccc2)cc1	2%	.	5%	-3	3.2µM*	-1%
COC(=O)C1=C(C)NC(=S)NC1c1ccc(OC(=O)c2ccco2)cc1 (centres undefined)	0%	.	0%	-3	20%	-1%
NS(=O)(=O)c1ccc(CCNC(=O)C2CCCCN2S(=O)(=O)c2ccccc2)cc1 (centres undefined)	9%	0%	-2%	-4	5%	1%
N#CC(c1ccc(F)cc1)c1ccc(C(=O)c2ccc(F)cc2)cc1 (centres undefined)	2%	-3%	11%	-2	?	20%
Cc1ccccc1C(=O)N/C(=C\c1ccc(O)cc1)C(=O)O	.	.	.	3	.	.
CCCOc1cc(C)c(Cl)cc1S(=O)(=O)N(CC)CC	-1%	0%	0%	-2	2.5µM*	1%
CCN1CCN(Cc2ccc(NC(=O)Nc3ccc(SC)cc3)cc2)CC1	?	-1%	14%	-4	7.9µM*	?
CN(C)S(=O)(=O)c1ccc(NC(=O)CSc2n[nH]c(=O)n2C2CC2)cc1	-2%	1%	-2%	-6	-9%	0%
CN(CC(=O)Nc1ccccc1Cl)C(=O)CSC(=S)N1CCCC1	6%	-1%	-3%	-7	2%	8%
Cc1c(Cl)cccc1NC(=O)NCc1cccnc1	1%	2%	5%	-4	3%	1%
COc1ccccc1CN1C2CCCC1CC(NC(=O)/C=C/c1ccccc1)C2 (centres undefined)	3%	.	-1%	-10	10µM*	?
COc1ccc(-c2ccc(OC)c([C@H]3[C@H]4C=CC[C@@H](C)[C@@H]4C(=O)N3Cc3ccccc3)c2)cc1C	8%	-6%	1%	0	5%	10%
C=CCNC(=O)c1onc(CSc2ccc(Cl)cc2)c1C(=O)NCC=C	-2%	-1%	32%	-1	13µM*	?
